Only some compounds are listed: those with a hit (about 3.9% of all), similar ones and a draw of the others.
C8 TRAIL sens = sensitizes caspase-8 expressing cells to TRAIL; NB7+C8 cells + TRAIL, ATPlite viability luminescence; inhibition (viability loss, TRAIL sensitization), % at 10 µM; 360,000 compounds, 1% hits; AID 624354;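 active means compounds causing at least 50% loss of cell viability in the single-dose screen, relative to plate controls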
TROY signal inh = blocks TROY-dependent signaling in reporter cells; Q293 LMP1-TROYcd NF-kB luciferase reporter, 4 h; inhibition, % at 10 µM; 360,000 compounds, 0.98% hits;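 active means compounds whose plate-normalised and pattern-corrected inhibition of the luciferase reporter signal at the single screening dose is 50% or more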
aSyn 5UTR inh = 5' untranslated region of α-synuclein, MLPCN primary screen; alpha-synuclein 5'UTR reporter, inhibitor activity; inhibition, % (tested at 7.5 µM); 300,000 compounds, 0.82% hits; in the data active means inhibition above about 60%;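 further: H4 neuroglioblastoma cells stably carrying SNCA 5'UTR luciferase fusion; 0% = DMSO wells and 100% = positive control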
HIF-2a block = blocks HIF-2a reporter activity; AID 624352; 786-0 RCC cells HIF-2a reporter, luciferase luminescence, overnight; inhibition, % at 18.8 µM; 360,000 compounds, 0.72% hits;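 active means inhibition of the luminescence signal of 40% or more relative to plate controls, in a single-dose primary screen at 18.75 µM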
HSP90 inh = HSP90 refolding inhibition in rabbit reticulocyte lysate; inhibition, % at 5.6 µM; 290,000 compounds, 0.91% hits; AID 1789; luciferase refolding luminescence, 3 h;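 active means inhibition above the screen-wide mean plus 3 SD, computed separately per campaign, cut at about 16% in these data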;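 further: 0% = DMSO wells and 100% = 60 µM geldanamycin wells; inhibitors lower the luminescence because luciferase stays unfolded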
TWEAK-Fn14 inh = inhibitors of TWEAK-Fn14 interaction signaling. inhibition, % at 10 µM. AID 1159606. 360,000 compounds, 2% hits. TWEAK-stimulated Fn14 reporter cells, luciferase luminescence, 8 h; in the data active means inhibition above about 50%
Active calls of the source: *; x = no result shown.

SMILES	C8 TRAIL sens	TROY signal inh	aSyn 5UTR inh	HIF-2a block	HSP90 inh	TWEAK-Fn14 inh
CCOC(=O)C1=CCN(S(=O)(=O)c2ccccc2Cl)C1c1ccc(C)cc1 (stereo not drawn)	-1	11	x	4	x	18
O=C(NCCc1c[nH]c2ccccc12)c1ccc([N+](=O)[O-])o1	19	-4	x	5	x	39
COc1cc(-n2nc(C)c3c2OC(N)=C(C#N)C3c2ccccc2)c(Cl)c(Br)c1O (stereo not drawn)	-9	45	-3	4	17*	18
COc1cc(NCCCn2cnc3c(OCc4ccccc4)ncnc32)cc(OC)c1OC	7	-16	x	-9	x	-4
CC(=O)Nc1cccc(NC(=O)C(=O)NCC(c2ccco2)N2CCc3ccccc3C2)c1 (stereo not drawn)	-1	3	-4	9	x	0
COC(=O)N1C(=O)[C@](c2ccccc2)(C2CCCCC2)N1C(=O)OC	13	17	12	26	1	51*
COc1cc(SC#N)ccc1N=Cc1c(C)[nH]n(-c2ccc(Cl)cc2)c1=O	68*	-26	-20	12	9	-42
CN1CCc2c(sc3nc(SCC(N)=O)n(-c4ccccc4)c(=O)c23)C1	-4	x	1	-2	2	57*
Nc1cccc2c1C(=O)N(C(=O)/C=C/c1cccc(Br)c1)C2=O	-12	-16	-160	12	1	53*
CC(=Cc1ccccc1)C=C1SC(=S)N(CCCC(=O)Nc2ccc(C(=O)O)cc2)C1=O	1	29	x	-23	x	64*
CCN(c1ccccc1)S(=O)(=O)c1ccc(Oc2ccc(-n3ccnc3)cc2)nc1	15	5	103*	29	5	-4
C/C(=C(/NC(=O)c1ccccc1)C(=O)O)c1ccco1	11	6	10	15	3	87*
COc1ccc(Nc2nc(N)c(C(=O)c3ccc(OC)cc3)s2)cc1	13	2	18	-82	1	32
COc1ccc(Nc2nc(-c3ccccc3)nc3ccccc23)cc1	7	15	5	-35	-3	6
O=C1NC[C@H](CCCCN2C[C@H](Cc3ccc(O)cc3)N(CC3CCCCC3)C(=O)C2=O)N(CC2CCCCC2)C1=O	-20	2	x	-4	x	0
Nc1c(N(CCC2=CCCCC2)C(=O)Cc2ccc(F)cc2)c(=O)[nH]c(=O)n1Cc1ccccc1	-15	-8	1	3	x	13
Cc1cc(C(=O)COC(=O)c2n[nH]c3ccccc23)c(C)n1C	58*	-53	29	-82	0	35
O=C1Nc2ccccc2C1Cc1ccccc1 (stereo not drawn)	-32	-20	-1	3	0	-4
O=C(c1ccccn1)N1N=C2/C(=C/c3ccccc3)CCCC2C1c1ccccc1 (stereo not drawn)	-1	-10	-10	-4	-2	9
CCSc1nnc(NC(=O)c2cccc(OCc3c(C)noc3C)c2)s1	0	-3	-25	-48	3	8
O=C(Nc1ccc(Cl)c([N+](=O)[O-])c1)c1ccc(NCCCN2CCOCC2)c([N+](=O)[O-])c1	56*	-3	9	-10	-1	-40
Cc1ccc(/C=N/NC(=O)Cc2ccc(Cl)cc2)c(O)c1	16	-39	66*	-65	-2	-6
Cc1cc(C)cc(N(CC(=O)Nc2ccc(-c3nc4ccc(C)cc4s3)cc2)S(C)(=O)=O)c1	4	-20	-100	-212	0	7
CCOCCCn1c(SCc2nc3ccccc3s2)nc2ccccc2c1=O	25	53*	-78	-268	0	73*
CC1(C(=O)Nc2ccc(Cl)c(Cl)c2)CCN1Cc1cc2ccccc2o1 (stereo not drawn)	-15	-1	x	5	x	-2
SMILES	C8 TRAIL sens	TROY signal inh	aSyn 5UTR inh	HIF-2a block	HSP90 inh	TWEAK-Fn14 inh
CC1=C(C(=O)N2CCCCCC2)CC(CC(=O)NCc2ccco2)C(=O)N1Cc1ccccc1 (stereo not drawn)	8	17	x	2	x	13
NC(Cc1ccc(C(F)(F)F)cc1)c1csc(NC(=O)NCCc2ccccc2)n1 (stereo not drawn)	45	4	x	3	x	-5
O=c1c2ccccc2ncn1-c1ccc2c(c1)OCCO2	-2	-4	-111	-55	-1	51*
CCCCn1nnnc1C1(C)CCC(=O)N1Cc1cc(OC)ccc1OC (stereo not drawn)	-5	6	x	8	x	3
C/C(=N\NC(=O)CCCNc1ccccc1)c1ccncc1	-8	-17	5	9	2	4
O=C(Nc1nccs1)c1ccc(-c2ccc(F)cc2)o1	54*	-77	-260	-307	2	29
CCOC(=O)c1cc(=O)nc(N)s1	-5	3	x	8	x	18
O=C(NCc1ccccc1CN1CCCC1)c1cccc(S(=O)(=O)N2CCOCC2)c1	11	-10	x	5	x	4
O=C(Nc1nc2ccc(SC(F)F)cc2s1)c1ccc(NS(=O)(=O)c2ccc(F)c(F)c2)cc1	3	54*	-59	-143	-3	71*
Cc1nnnn1/C(=C\c1ccccc1)C(=O)OCC(=O)NC1CCCCC1	-2	24	-27	13	x	57*
Cc1ccc(C(=O)Nc2cccc(C(F)(F)F)c2)cc1NC(=O)c1cnnc2ccccc12	-10	-4	64*	2	x	-38
CC(C)CC1C(=O)N(Cc2cn(Cc3ccco3)nn2)CCS(=O)(=O)N1Cc1ccc(-c2ccc(Cl)cc2)cc1 (stereo not drawn)	22	0	x	-5	x	6
CCOC(=O)C1=C(N)n2c(s/c(=C\c3cccnc3)c2=O)=C(C#N)C1c1cccnc1 (stereo not drawn)	16	26	x	10	x	-28
CN[C@@H](CO)C(=O)NC[C@H]1O[C@@H](n2cc(C)c(=O)[nH]c2=O)C[C@@H]1O	-3	-1	x	-4	x	-15
CCOC(=O)c1c(N/C=C(\C#N)c2nc(-c3ccc(OC(C)=O)cc3)cs2)sc2c1CCC2	4	-23	x	20	x	5
O=C(c1ccccc1F)N1CCCC(N2CCN(Cc3ccc4c(c3)OCO4)CC2)C1 (stereo not drawn)	-2	5	x	-16	x	14
CCOc1ccc(C(=O)OCC(=O)N2CCCC2)cc1	-8	-25	-36	-112	10	-4
O=C(Nc1cccc2ccccc12)ON=C1CCCCC1	-2	76*	x	-29	x	81*
CC(=O)CSc1nc2nccnc2[nH]1	0	12	x	3	x	5
C/C=C/c1ccc2c(c1)O[C@H](CN(C)C(=O)NC1CCCC1)[C@H](C)CN([C@H](C)CO)S2(=O)=O	5	-8	x	4	x	-26
CC(C)C(C(=O)Nc1nccs1)c1ccccc1 (stereo not drawn)	4	-14	8	10	6	5

Assay outcomes: PubChem BioAssay, several laboratories
